High-throughput results as filed in PubChem.
TEAD-YAP block – TEAD-YAP interaction inhibition, primary screen, TEAD-YAP interaction inhibitor project, luminescence, HEK-TIYL cells; actives 1.4% (n = 640,000); inhibition, % at 9.12 µM; TEAD-Gal4/YAP UAS-luciferase luminescence; in the data active = inhibition above about 32%;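 note: 0% = median of test compound wells and 100% = reference inhibitor wells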
MITF inh – MITF inhibitors, primary screen, biochemical, AlphaScreen, human; AID 1259374, 2018; Microphthalmia-associated transcription factor (Homo sapiens), O75030; AlphaScreen MITF homodimerization, bead proximity signal; inhibition, % at 2.6 µM; actives 0.91% (n = 650,000); in the data active = inhibition above about 50%;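 note: 0% = vehicle wells with protein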
GPR151 ag – activators of human GPR151, primary screen, cell-based, PathHunter beta-arrestin, luminescence. PathHunter beta-arrestin GPR151 cells. activation, % at 11.2 µM. G-protein coupled receptor 151 (Homo sapiens), Q8TDV0. actives 1% (n = 650,000); in the data active = activation above about 4.9%;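 note: 0% = median of compound wells and 100% = cells with positive control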
Target sequence (Q8TDV0 whole entry, looked up): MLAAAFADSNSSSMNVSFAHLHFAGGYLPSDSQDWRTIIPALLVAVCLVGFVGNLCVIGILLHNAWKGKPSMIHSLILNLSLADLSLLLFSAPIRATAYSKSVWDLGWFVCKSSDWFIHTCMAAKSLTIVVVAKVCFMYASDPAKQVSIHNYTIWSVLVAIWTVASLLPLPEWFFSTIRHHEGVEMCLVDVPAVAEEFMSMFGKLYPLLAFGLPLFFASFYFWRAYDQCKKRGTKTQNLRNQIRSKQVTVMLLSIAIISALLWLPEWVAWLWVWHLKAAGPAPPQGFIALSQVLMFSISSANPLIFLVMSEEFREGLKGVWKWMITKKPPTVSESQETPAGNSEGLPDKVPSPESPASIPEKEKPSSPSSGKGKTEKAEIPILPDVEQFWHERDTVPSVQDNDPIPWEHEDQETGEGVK
FBW7 act – FBW7 E3 ligase activators, primary screen, biochemical, AlphaScreen, human; F-box/WD repeat-containing protein 7 (Homo sapiens), Q969H0; AlphaScreen FBW7–phospho-cyclin E peptide binding, activator screen; normalized activity (activation), % at 26.1 µM; actives 0.13% (n = 650,000); in the data active = normalized activity above about 1.9%;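 note: purified mutant Fbw7 with reduced substrate affinity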
Active calls of the source: *; ! = not active in a repeat. Only some compounds are listed: those with a hit (about 3.5% of all), similar ones and a draw of the others.

SMILES	TEAD-YAP block	MITF inh	GPR151 ag	FBW7 act
O=C(O)c1ccc2c(c1)[C@@H]1C=CC[C@@H]1[C@H](c1c(F)cccc1Cl)N2	39.9*	8.6	0.0	0.0
Clc1ccc2nc(-c3ccc4c(c3)OCO4)cn2c1	73.2*	-16.1	-9.1	0.1
CCC(C)Nc1c([N+](=O)[O-])cc(C(=O)O)cc1[N+](=O)[O-] (centres undefined)	3.5	5.6	0.2	0.2
COc1ccc(-c2coc3cc(O)ccc3c2=O)c(O)c1O	-7.8	80.3*	-1.4	0.3
CC(=O)N1CCN(Cc2cccc(Cl)c2Cl)CC1	-3.4	-4.7	0.7	-0.1
CSc1nc(N)nc(SCC(=O)c2ccccc2)c1C#N	-21.6	-9.1	0.0	0.0
Cc1ccc(/C=N/c2ncn[nH]2)c(O)c1	4.6	3.2	0.1	0.1
CN(C)CCNC(=O)C(=O)NCc1ccc2c(c1)OCO2	-2.1	-2.4	0.0	-0.1
O=C(O)C1Nc2ccc(Oc3ccccc3)cc2C2C=CCC12 (centres undefined)	4.5	35.5	-0.8	0.7
CCOc1ccc(NC(=S)c2ccccn2)cc1	74.8*	24.3	-7.9	-0.6
COc1cc(C2CC(=O)NC3=C2C(=O)CC(c2ccc(OC)c(OC)c2)C3)ccc1O (centres undefined)	9.9	16.8	-0.6	0.7
COc1ccc(/C=C/c2ccc3ccccc3[n+]2[O-])cc1	71.9*	3.3	-3.4	0.0
O=[N+]([O-])c1nn(-c2ccc(Cl)cc2)n(O)c1=Nc1ccccc1	62.0*	-0.3	0.2	-0.4
COCCNC(=S)NNC(=O)CSCc1ccccc1Br	0.7	21.1	1.5	2.8*
CCCOc1ccc2oc(=O)c3c(c2c1)CCCN3C(=O)CN1CC(C)CC(C)C1 (centres undefined)	14.1	9.5	-1.1	0.4
COc1cccc(C2(CC(=O)N3CCOCC3)CC(=O)N(CCN(C)C)C2=O)c1 (centres undefined)	9.0	6.1	-1.1	2.0*
O=C(CCC1=NNC(=O)CC1)NCCN1Cc2ccccc2OC(c2ccccc2F)C1 (centres undefined)	0.2	5.4	0.8	-0.2
O=C(O)c1ccc2c(c1)C1C=CCC1C(c1ccccc1)N2 (centres undefined)	4.0	59.3*	0.5	-0.9
O=C(O)c1ccc(-n2cnnn2)cc1Cl	5.7	9.5	1.6	-0.1
CC(=O)Oc1ccc(N(C(C)=O)S(=O)(=O)c2ccc(Cl)cc2)cc1Br	13.6	-0.6	-1.5	0.0
Cc1cccnc1CCNC(=O)c1cc(COc2ccc3ncccc3c2)on1	25.9	17.7	0.8	0.2
CN(C)c1ccc(/C=C/c2cc[n+](C)cc2)cc1	43.8*	-6.9	1.6	-0.2
COc1ccc(/C=C2\C=C(c3ccccc3)N(c3ccc(Cl)c(C(=O)O)c3)C2=O)cc1Br	8.9	14.0	-1.2	0.1
O=c1c2ccccc2nc(SCc2cc(=O)n3ccccc3n2)n1CC1COc2ccccc2O1 (centres undefined)	-7.8	-8.3	-0.6	0.3
CCOC(=O)c1c(-c2ccccc2)oc2ccc(NS(=O)(=O)c3ccc(OC)cc3)cc12	57.0*	-4.5	3.7	-0.1
SMILES	TEAD-YAP block	MITF inh	GPR151 ag	FBW7 act
CCOC(=O)C1=C(C)N=c2s/c(=C\c3ccc(-c4cccc([N+](=O)[O-])c4)o3)c(=O)n2C1c1ccc2c(c1)OCO2 (centres undefined)	0.7	-16.0	0.6	0.1
O=CNC(c1ccc(Cl)cc1)c1ccc(Cl)cc1	11.6	8.3	0.0	0.3
CC(=O)N1CCc2cc(Br)cc(S(=O)(=O)NCC3COc4ccccc4O3)c21 (centres undefined)	-11.0	-2.6	-0.1	0.1
COc1ccc(C(=O)/C(=C/N2C=CC=CC2=C(C#N)C#N)c2ccco2)cc1	47.6*	13.7	-3.1	0.1
O=C(Nc1ccc(O)c(-c2nc3ccccc3o2)c1)c1ccccc1	4.2	6.7	1.8	0.0
Cc1nnc2sc(SCc3ccc([N+](=O)[O-])cc3)nn2c1=O	0.8	-4.8	0.4	0.0
COc1cccc2oc(-c3ccccc3)cc(=O)c12	60.1*	11.6	-10.9	0.1
CN1CCCN(Cc2ccccc2F)CC1	-0.5	11.5	0.5	-0.2
COc1ccc([C@@H](C)NC(=O)c2ccc(OC3CCN(Cc4ccccn4)CC3)cc2)cc1	-1.6	9.7	0.9	0.0
N#C/C(=C\c1ccc(Cl)cc1)C(=O)OC1CCOC1=O (centres undefined)	1.0	7.8	0.9	-0.1
COc1cc(C(=O)Nc2cccc(-c3nc4cc(Cl)ccc4o3)c2C)cc(OC)c1OC	-16.8	-3.7	0.5	0.0
COc1cc(/C=c2\sc3n(c2=O)NC2(c4ccccc4)N(C)C(=O)N(C)C2(c2ccccc2)N=3)cc(Br)c1O (centres undefined)	6.2	14.8	-0.7	0.2
CC(C)NC(=S)N/N=C/c1cccc(O)c1O	-15.2	89.6*	-0.9	-1.2
Cc1cc(C)c(C(N)=O)c(SCC(=O)Nc2nccs2)n1	-3.2	1.8	0.0	0.4
N#CCSc1nc2cc(C(=O)N3CCCC3)ccc2c(=O)n1-c1ccccc1	-7.0	11.6	-0.4	0.1
O=C(NCCc1ccc(F)cc1)c1ccc([N+](=O)[O-])cc1	-62.0	13.9	0.2	0.1
COc1ccc(/C=N/NC(=O)c2ccccc2O)cc1Cn1cnc([N+](=O)[O-])n1	-20.0	4.9	0.9	0.0
Cc1ccc(C)c(NC(=O)C(=O)NCCC(C)C)c1	9.1	-14.3	1.5	0.1
COc1ccccc1-c1nnc(SCC(=O)Nc2ccc(Br)cn2)o1	34.1*	4.3	0.6	0.1
COc1cc(C2Nc3ccc(C(=O)c4ccccc4)cc3NC3=C2C(=O)CCC3)cc(OC)c1O (centres undefined)	67.9*	-10.7	-0.8	-0.1
Oc1ccc(-c2csc3nc(-c4ccccc4)nn23)c(O)c1	34.4*	14.2	-1.5	0.2
O=C(O)CCCCCN1C(=O)CSC1=S	32.5*	-13.2	-1.0	0.0
COC(=O)c1cc(Nc2cccc(OC)c2)c2cc(Cl)ccc2n1	37.7*	3.8	0.5	0.1
COc1ccccc1N1CCN(C(=O)CS(=O)(=O)Cc2ccccc2)CC1	-3.1	-0.8	-1.1	-0.1
COc1ccc2cc3[n+](cc2c1OC)CCc1cc2c(cc1-3)OCO2	56.1*!	2.4	0.0	-0.2
SMILES	TEAD-YAP block	MITF inh	GPR151 ag	FBW7 act
CCOC(=O)C(C)(C)N(Cc1ccccc1C)S(=O)(=O)c1cccc([N+](=O)[O-])c1	-6.7	6.7	-2.4	0.0
COCC1CCN(Cc2c(C(=O)N3CCCCC3)nc3sccn23)C1 (centres undefined)	-7.6	-3.0	0.8	0.1
Cc1cccc(/C=N\NC(=O)c2ccc([N+](=O)[O-])cc2)c1O	61.7*	-6.9	-1.4	-0.7
COCCCN1C(=O)/C(=C\c2cccc(OC)c2O)C(C(=O)OC)=C1C	4.3	-7.1	0.5	0.1
CN1/C(=C/C=C/c2cc(-c3ccc(Cl)cc3)cc(-c3ccc(Cl)cc3)[n+]2C)C(C)(C)c2ccccc21	94.1*	59.3*	2.7	-0.7
CCOC(=O)N1CCc2c(sc(NC(=O)c3cccc(Br)c3)c2C#N)C1	41.5*	-13.3	-0.5	-0.1
